Compound activity deposited in PubChem by National Center for Advancing Translational Sciences (NCATS).
Tau fibril FP – tau fibrillization inhibition (FP); K18 P301L tau heparin fibrillization, Alexa594 FP, 6 h; Potency, µM (highest dose often 57.7 µM), most hits filed as inhibitors; 280,000 tested, 0.39% active; AID 1468; note: nearly all actives have a fitted effect of over 55% in size
Target sequence (P10636 561-689 P618L limits assumed): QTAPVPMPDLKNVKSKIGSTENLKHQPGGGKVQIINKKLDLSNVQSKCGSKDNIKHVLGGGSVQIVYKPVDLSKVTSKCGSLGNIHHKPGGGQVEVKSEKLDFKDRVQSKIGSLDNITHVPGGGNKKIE
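Human tau K18 […] P301L fragment, 15 uM unlabeled plus 0.24 uM Alexa 594-labeled tau (final), with compound and 20 uM heparin in 100 mM sodium acetate pH 7; 6 hr at 37 C, then Alexa 594 FP read.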
Sfp inh – blocks B. subtilis Sfp PPTase activity. Q9F4F7. Biochemical Sfp PPTase activity, qHTS. Potency, µM, hits mostly inhibitors. 310,000 tested, 3.5% active. AID 1490;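 note: the enzyme is Sfp with the accession as filed and its product quenches rhodamine fluorescence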
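Compounds were incubated with enzyme (final 15 nM) for 15 min at room temperature before substrate addition started the reaction. Fluorescence at 525 nm excitation, 598 nm emission was recorded immediately and after 30 minutes.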
Tau fibril ThT – tau fibrillization inhibition (ThT binding); P10636; 270,000 tested, 2.1% active; Potency, µM (titrated, usually from 57.4 µM), actives largely listed as inhibitors; recombinant tau K18 P301L, heparin-induced fibrillization, ThT fluorescence; AID 1460; note: nearly all actives have a fitted effect of over 55% in size
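ThT emission at 510 nm, taken 1 hr after adding 30 uM dye, quantifies aggregates formed when 20 uM heparin acts on human tau K18 P301L for 6 hr at 37 C.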
Coupling enz – counter-screen for Giardia aldolase inhibitors: coupling enzyme system | coupling enzyme system counterscreen, AmpLite Red fluorescence | activity change, negative = inhibition, % at 58.2 µM, hits read low | 290,000 tested, 0.67% active | AID 2472; in the data active = activity change below about -30%
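Fluorescence at 525 nm excitation and 598 nm emission measured inhibition of the coupled detection system without aldolase. Compounds (at 57.5 uM final) were preincubated 10 min at room temperature with coupling enzyme reagent before a 20 min substrate/AmpLite Red step.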
Tau fluor cs – counter-screen for tau fibril formation inhibitors; tau K18 P301L (four-repeat tau fragment) Alexa594 fluorescence, heparin fibrillization; Potency, µM (series often up to 57.7 µM); 280,000 tested, 0.93% active; AID 1463; note: nearly all actives have a fitted effect of over 55% in size
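Human K18 P301L tau (15 uM unlabeled plus 0.24 uM Alexa 594-labeled, final) in 100 mM sodium acetate pH 7 was mixed with compound and 20 uM heparin and incubated 6 hr at 37 C.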
Numbers stand for hits; [ ] = dose if it differs, or a comment. Compounds with a hit are over-represented: about 5.2% of the library has one in this group of screens. Unless noted, calls come from the whole dose curve; as a rule, active = well fitted curve in the direction sought with a large enough effect; inconclusive = small, poorly fitted or top-dose-only effect, or another doubt; inactive = no such curve, though single readings can be large; an effect the other way counts as inactive or inconclusive.

Cc1ccc2nc(N(CCCN(C)C)C(=O)c3ccc(S(=O)(=O)N4CCc5ccccc5C4)cc3)sc2c1 was read as Sfp inh 50µM and Coupling enz inactive.
For Oc1ccc(O)c2c1C1c3ccccc3C2c2ccccc21 the results were Sfp inh 50µM and Coupling enz inactive.
`C[N+](C)(C)CCC(=O)c1cccc2ccccc12` gave Tau fibril FP inconclusive, Sfp inh 18µM, Tau fibril ThT inconclusive and Tau fluor cs inactive.
`CCOc1ccc(-c2csc(N)c2C(=O)OC)cc1` gave Tau fibril FP inactive, Sfp inh 45µM, Tau fibril ThT inconclusive, Coupling enz inactive and Tau fluor cs inconclusive.
For Cc1ccc2nc3c(nc2c1C)C(O)=C3O the results were Tau fibril FP inconclusive, Sfp inh inactive, Coupling enz inactive and Tau fluor cs inconclusive.
For CC1CCN(S(=O)(=O)c2ccc3nc(NCc4ccc(F)cc4)ccc3c2)CC1 the results were Tau fibril FP inconclusive, Tau fibril ThT inactive and Tau fluor cs inconclusive.
CC(=O)Nc1ccc(NC(=O)CCC(=O)c2ccc(C)cc2)cc1 was read as Tau fibril FP inactive, Tau fibril ThT inactive and Tau fluor cs inactive.
CCOc1ccc(S(=O)(=O)NCc2cccs2)cc1 was read as Tau fibril FP inactive, Sfp inh inactive, Tau fibril ThT inactive, Coupling enz inactive and Tau fluor cs inactive.
O=C(CNCCc1ccc(F)cc1)Nc1cc(F)ccc1F was read as Sfp inh 63µM and Coupling enz inactive.
For CCC(Cc1c(I)cc(I)c(O)c1I)C(=O)O (stereo not drawn) the results were Sfp inh 56µM.
`CC(=O)Nc1c(S(=O)(=O)c2ccccc2)c2nc3ccccc3nc2n1Cc1ccccc1` gave Tau fibril FP inactive, Sfp inh inactive, Tau fibril ThT inconclusive, Coupling enz inactive and Tau fluor cs inconclusive.
Screening CC(/C=N/n1c(-c2ccc(C)cc2)n[nH]c1=S)=C\c1ccco1 returned Tau fibril FP inactive, Sfp inh 50µM, Tau fibril ThT inactive, Coupling enz inactive and Tau fluor cs inactive.
Cc1ncc(CN2CCCC(C(=O)Nc3ccc(-c4cscn4)cc3)C2)cn1 (stereo not drawn) was read as Sfp inh inactive.
For COc1ccc2c(c1)c(N1CCCC1=O)c(C(=O)Nc1cc(C)c(Cl)cc1OC)n2C the results were Tau fibril FP inactive, Tau fibril ThT inconclusive and Tau fluor cs inactive.
Cc1ccc(C)c(N2CCN(c3cc(C)nc4c(-c5ccc(Cl)cc5)c(C)nn34)CC2)c1 was read as Tau fibril FP inactive, Tau fibril ThT inactive and Tau fluor cs inactive.
`CN1C(=O)/C(=C/c2ccc(O)c([N+](=O)[O-])c2)N(C)C1=S` gave Tau fibril FP inactive, Sfp inh inconclusive, Tau fibril ThT 4.5µM, Coupling enz inactive and Tau fluor cs inactive.
COc1ccccc1/C=C1\SC(=S)N(NS(=O)(=O)c2ccccc2)C1=O was read as Sfp inh inactive and Coupling enz inactive.
Cc1csc2nc(COC(=O)c3ccccc3NC(=O)c3ccc(C(C)(C)C)cc3)cc(=O)n12 was read as Tau fibril FP inactive, Tau fibril ThT inactive and Tau fluor cs inactive.
For C=CCn1c(Cc2nc3ccc(Cl)cc3[nH]2)n[nH]c1=S the results were Tau fibril FP inactive, Sfp inh 50µM, Tau fibril ThT inconclusive, Coupling enz inactive and Tau fluor cs inactive.
Screening COCC(=O)N(Cc1cc2ccc(C)cc2[nH]c1=O)c1ccc(C)cc1C returned Sfp inh inactive and Coupling enz inactive.
For CCOC(=O)C1=C(C)Nc2ccccc2S1 the results were Tau fibril FP inactive, Sfp inh 50µM, Coupling enz inactive and Tau fluor cs inactive.
Cc1ccc(S(=O)(=O)c2cn(CC(=O)Nc3ccccc3)c3cc4c(cc3c2=O)OCO4)cc1 was read as Tau fibril FP inconclusive, Tau fibril ThT inactive and Tau fluor cs inactive.
Screening Cc1ccc(S(=O)(=O)c2nc(S(=O)(=O)c3ccccc3)sc2NCCCOC(C)C)cc1 returned Tau fibril FP inactive, Tau fibril ThT inactive and Tau fluor cs inactive.
For Cc1ccc(-c2c3c([nH]c(=S)c2C#N)CCCC3)o1 the results were Tau fibril FP inconclusive, Sfp inh 8.9µM, Tau fibril ThT 22µM, Coupling enz inactive and Tau fluor cs inactive.
`COc1cc2c(cc1OC)CN(Cc1nc3ccsc3c(=O)[nH]1)CC2` gave Tau fibril FP inactive, Sfp inh inactive, Tau fibril ThT inconclusive, Coupling enz -42.6 and Tau fluor cs inactive.
`OCCN(Cc1ccccc1)Cc1ccccc1Cl` gave Tau fibril FP inactive, Sfp inh 28.2µM, Tau fibril ThT inactive, Coupling enz inactive and Tau fluor cs inactive.
`Cc1ccc(OCCn2c(=S)[nH]c3c(N)ncnc32)cc1` gave Tau fibril FP inactive, Sfp inh inactive, Tau fibril ThT inactive, Coupling enz inactive and Tau fluor cs inactive.
For CC(C)(C)c1nnc(N/N=C/c2ccccc2)n(N)c1=O the results were Tau fibril FP inactive, Sfp inh 79µM, Tau fibril ThT inactive, Coupling enz inactive and Tau fluor cs inactive.
CCOC(=O)C1=C(C)Nc2ccc(C)cc2S1 was read as Tau fibril FP inactive, Sfp inh 50µM, Tau fibril ThT 16µM, Coupling enz inactive and Tau fluor cs inconclusive.
For CCOc1ccc(C(=O)C2CCN(C(=O)c3ccccc3C(=O)O)CC2)cc1 the results were Tau fibril FP inactive, Sfp inh inactive, Tau fibril ThT inactive, Coupling enz inactive and Tau fluor cs inactive.
`Cc1cc(-n2c(C)nc3ccccc3c2=O)ccc1NC(=O)c1ccc(C)c([N+](=O)[O-])c1` gave Tau fibril FP inactive, Tau fibril ThT inactive and Tau fluor cs inactive.
`Cc1nc2ccccc2c2oc(C(=O)N3CCN(C(=O)c4ccco4)CC3)cc12` gave Tau fibril FP inactive, Sfp inh 71µM, Tau fibril ThT inactive, Coupling enz inactive and Tau fluor cs inactive.
`CCOc1ccc(S(=O)(=O)Nc2ccc3c(c2)OCO3)c2cccnc12` gave Tau fibril FP inactive, Sfp inh 56µM, Tau fibril ThT inactive, Coupling enz inactive and Tau fluor cs inactive.
For Brc1ccc(Oc2nsnc2N2CCOCC2)cc1 the results were Tau fibril FP inactive, Sfp inh inconclusive, Tau fibril ThT inactive, Coupling enz inactive and Tau fluor cs inactive.
`Cc1ccc(NC(=O)C2CCCN(c3nc4ccccc4s3)C2)c(C)c1` (stereo not drawn) gave Tau fibril FP inactive, Tau fibril ThT inactive and Tau fluor cs inactive.
Screening COc1cc(/C=C/C(=O)c2ccc(NS(=O)(=O)c3ccc(C)cc3)cc2)ccc1OC(F)F returned Tau fibril FP inactive, Sfp inh inactive, Tau fibril ThT inactive, Coupling enz inactive and Tau fluor cs inactive.
